Reference: PubChem BioAssay (NCI)
The panel holds about 79,000 compounds, 15% with a hit somewhere; the sample as a whole holds those more often. Values without a mark were called inactive. Calls of active or inactive are those of the source. No stated cut-off is given here; in the data, active means growth inhibition above about 70%; inactive means the rest.

What was measured:
[1] = NCI Yeast Anticancer Drug Screen. Data for the mec2-1 strain (AID 157); conditions: S. cerevisiae mec2-1 strain, stronger effect = higher value
Outline: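 Vehicle-treated cultures served as reference for growth inhibition of compound-exposed mec2-1 yeast.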

[2] = NCI Yeast Anticancer Drug Screen. Data for the rad14 strain (AID 159);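 further: 0% = growth of vehicle-treated control cultures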; conditions: S. cerevisiae rad14 strain growth inhibition, stronger effect = higher value
Outline: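 Here, inhibition of yeast growth was measured after compound exposure, using a strain with a genetic defect in DNA damage repair and vehicle-treated cultures as the reference.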

[3] = NCI Yeast Anticancer Drug Screen. Data for the sgs1 mgt1 strain (AID 161);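 further: 0% = growth of cultures given vehicle only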; conditions: S. cerevisiae sgs1 mgt1 strain, stronger effect = higher value
Outline: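 Mutant yeast exposed to compound; growth scored against vehicle-only wells.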

[4] = NCI Yeast Anticancer Drug Screen. Data for the CLN2oe strain (AID 163);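 further: 0% = growth of vehicle-only control cultures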; conditions: S. cerevisiae CLN2oe strain, stronger effect = higher value
Outline: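 Inhibition relative to vehicle-treated yeast is reported. Cells: strain with genetic alteration in cell-cycle control, grown with compound.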

[5] = NCI Yeast Anticancer Drug Screen. Data for the cln2 rad14 strain (AID 165);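 further: 0% = growth equal to vehicle treated cultures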; conditions: S. cerevisiae cln2 rad14 strain, stronger effect = higher value
Outline: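 Each compound was tested on cln2 rad14 yeast. Inhibition of growth was calculated against vehicle-exposed controls.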

[6] = NCI Yeast Anticancer Drug Screen. Data for the bub3 strain (AID 167); conditions: S. cerevisiae bub3 mutant strain, stronger effect = higher value
Outline: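 Whole-cell yeast assay. The mutant strain was incubated with compounds, and growth inhibition was determined by comparison with vehicle-treated cells.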

[7] = NCI Yeast Anticancer Drug Screen. Data for the wt2 strain (AID 169);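 further: 0% = growth of vehicle-treated yeast cultures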; conditions: S. cerevisiae wt2 strain growth inhibition, stronger effect = higher value
Outline: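 Inhibition of yeast growth was determined after compound treatment, normalised to controls receiving only vehicle.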

[8] = NCI Yeast Anticancer Drug Screen. Data for the mlh1 strain (AID 171);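 further: 0% = growth of vehicle-treated control cultures of the same strain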; conditions: S. cerevisiae mlh1 strain growth inhibition, stronger effect = higher value
Outline: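 Vehicle-normalised growth inhibition of a repair- or checkpoint-altered yeast strain following compound treatment.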

[9] = NCI Yeast Anticancer Drug Screen. Data for the sgs1 strain (AID 173);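 further: 0% = growth of vehicle-only control cultures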; conditions: S. cerevisiae sgs1 mutant, stronger effect = higher value
Outline: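 Screen format: yeast with repair or checkpoint alterations, compound exposure, growth read relative to vehicle.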

[10] = NCI Yeast Anticancer Drug Screen. Data for the mlh1 rad18 strain (AID 175); conditions: S. cerevisiae mlh1 rad18 strain growth inhibition, stronger effect = higher value
Outline: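 Vehicle-treated cultures served as the reference for growth inhibition in a yeast strain carrying DNA damage repair alterations exposed to each compound.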

[11] = NCI Yeast Anticancer Drug Screen. Data for the rad18 strain (AID 177); conditions: S. cerevisiae rad18 mutant growth inhibition, stronger effect = higher value
Outline: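 Test articles were incubated with altered yeast defective in DNA damage repair. Results are given as inhibition of growth versus vehicle.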

[12] = NCI Yeast Anticancer Drug Screen. Data for the wt1 strain (AID 149);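 further: 0% = growth of vehicle-treated wt1 cultures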; conditions: S. cerevisiae wt1 strain (SPY 50644) growth inhibition, stronger effect = higher value
Outline: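 Measured: growth of wt1 yeast under compound versus vehicle treatment, reported as inhibition.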

[13] = NCI Yeast Anticancer Drug Screen. Data for the rad50EPP+ strain (AID 151);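 further: 0% = growth of vehicle-treated control cultures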; conditions: S. cerevisiae rad50 mutant strain, stronger effect = higher value
Outline: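 In this screen, rad50EPP+ yeast were exposed to compounds. Growth inhibition was scored against vehicle-treated controls.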

[14] = NCI Yeast Anticancer Drug Screen. Data for the mgt1 strain (AID 153); conditions: S. cerevisiae mgt1 mutant growth inhibition, stronger effect = higher value
Outline: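 mgt1 strain exposed; growth vs vehicle control recorded as inhibition.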

[15] = NCI Yeast Anticancer Drug Screen. Data for the rad50 strain (AID 155);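 further: 0% = growth of vehicle-only cultures of the same strain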; conditions: S. cerevisiae rad50 strain growth inhibition, stronger effect = higher value
Outline: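 Growth of the mutant yeast was measured after compound exposure and referenced to vehicle-treated cultures.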

[16] = at 5.0 µM (retest, dose inferred, filed as 0.5)
[17] = at 50.0 µM (retest, dose inferred, filed as 5.0)

For `Cc1ccc(N(C=O)c2c([N+](=O)[O-])cc([N+](=O)[O-])c3c2=[N+]([O-])CN=3)cc1`, the growth inhibition ([1]; at 100.0 µM) was 98% (active), the growth inhibition ([2]; at 1.2 µM) was -15% and the growth inhibition ([2]; at 3.7 µM) was 1%. The growth inhibition ([2]; at 11.0 µM) was 30%, the growth inhibition ([2]; at 33.0 µM) was 94% (active) and the growth inhibition ([2]; at 100.0 µM) was 97% (active). The growth inhibition [3, 16] was 12%, the growth inhibition [3, 17] was 84% (active) and the growth inhibition ([3]; at 50.0 µM) was 58.8%. For the same compound, the growth inhibition ([4]; at 1.2 µM) was -3%, the growth inhibition ([4]; at 3.7 µM) was 8% and the growth inhibition ([4]; at 11.0 µM) was 34%. For the same compound, the growth inhibition ([4]; at 33.0 µM) was 95% (active), the growth inhibition ([4]; at 100.0 µM) was 98% (active) and the growth inhibition [5, 16] was 28%. For the same compound, the growth inhibition [5, 17] was 81% (active), the growth inhibition ([5]; at 50.0 µM) was 31.6% and the growth inhibition ([6]; at 1.2 µM) was -1%. For the same compound, the growth inhibition ([6]; at 3.7 µM) was 5%, the growth inhibition [6, 16] was 38% and the growth inhibition ([6]; at 11.0 µM) was 19%. For the same compound, the growth inhibition ([6]; at 33.0 µM) was 72% (active), the growth inhibition [6, 17] was 98% (active) and the growth inhibition ([6]; at 50.0 µM) was 11%. The growth inhibition ([6]; at 100.0 µM) was 97% (active), the growth inhibition ([7]; at 1.2 µM) was 9% and the growth inhibition ([7]; at 3.7 µM) was 17%. For the same compound, the growth inhibition ([7]; at 11.0 µM) was 46%, the growth inhibition ([7]; at 33.0 µM) was 90% (active) and the growth inhibition ([7]; at 100.0 µM) was 98% (active). The growth inhibition ([8]; at 1.2 µM) was -1%, the growth inhibition ([8]; at 3.7 µM) was 6% and the growth inhibition ([8]; at 11.0 µM) was 48%. The growth inhibition ([8]; at 33.0 µM) was 94% (active), the growth inhibition ([8]; at 100.0 µM) was 98% (active) and the growth inhibition ([9]; at 1.2 µM) was 16%. The growth inhibition ([9]; at 3.7 µM) was 21%, the growth inhibition ([9]; at 11.0 µM) was 51% and the growth inhibition ([9]; at 33.0 µM) was 89% (active). For the same compound, the growth inhibition ([9]; at 100.0 µM) was 98% (active), the growth inhibition [10, 16] was 12% and the growth inhibition [10, 17] was 98% (active). The growth inhibition ([10]; at 50.0 µM) was 41.3%, the growth inhibition ([11]; at 1.2 µM) was 0% and the growth inhibition ([11]; at 3.7 µM) was 14%. For the same compound, the growth inhibition ([11]; at 11.0 µM) was 47%, the growth inhibition ([11]; at 33.0 µM) was 91% (active) and the growth inhibition ([11]; at 100.0 µM) was 98% (active).

With `O=C(O)/C=C\C(=O)NNc1ccc(Br)cc1` the growth inhibition ([12]; at 1.2 µM) was 2%, the growth inhibition ([12]; at 3.7 µM) was 97% (active) and the growth inhibition ([12]; at 11.0 µM) was 99% (active). The growth inhibition ([12]; at 33.0 µM) was 99% (active), the growth inhibition ([12]; at 100.0 µM) was 99% (active) and the growth inhibition ([13]; at 1.2 µM) was 14%. The growth inhibition ([13]; at 3.7 µM) was 78% (active), the growth inhibition ([13]; at 11.0 µM) was 98% (active) and the growth inhibition ([13]; at 33.0 µM) was 99% (active). For the same compound, the growth inhibition ([13]; at 100.0 µM) was 99% (active), the growth inhibition ([14]; at 1.2 µM) was -1% and the growth inhibition ([14]; at 3.7 µM) was 32%. For the same compound, the growth inhibition ([14]; at 11.0 µM) was 99% (active), the growth inhibition ([14]; at 33.0 µM) was 99% (active) and the growth inhibition ([14]; at 100.0 µM) was 98% (active). For the same compound, the growth inhibition ([15]; at 1.2 µM) was 8%, the growth inhibition ([15]; at 3.7 µM) was 53% and the growth inhibition [15, 16] was 10%. For the same compound, the growth inhibition ([15]; at 11.0 µM) was 99% (active), the growth inhibition ([15]; at 33.0 µM) was 98% (active) and the growth inhibition [15, 17] was 97% (active). The growth inhibition ([15]; at 50.0 µM) was 98.3% (active), the growth inhibition ([15]; at 100.0 µM) was 99% (active) and the growth inhibition ([1]; at 1.2 µM) was 1%. The growth inhibition ([1]; at 3.7 µM) was 90% (active), the growth inhibition [1, 16] was 76% (active) and the growth inhibition ([1]; at 11.0 µM) was 99% (active). The growth inhibition ([1]; at 33.0 µM) was 99% (active), the growth inhibition [1, 17] was 99% (active) and the growth inhibition ([1]; at 50.0 µM) was 98.2% (active). The growth inhibition ([1]; at 100.0 µM) was 99% (active), the growth inhibition ([2]; at 1.2 µM) was 4% and the growth inhibition ([2]; at 3.7 µM) was 99% (active). For the same compound, the growth inhibition ([2]; at 11.0 µM) was 99% (active), the growth inhibition ([2]; at 33.0 µM) was 99% (active) and the growth inhibition ([2]; at 100.0 µM) was 99% (active). For the same compound, the growth inhibition [3, 16] was 31%, the growth inhibition [3, 17] was 98% (active) and the growth inhibition ([3]; at 50.0 µM) was 98.5% (active). The growth inhibition ([4]; at 1.2 µM) was -6%, the growth inhibition ([4]; at 3.7 µM) was 96% (active) and the growth inhibition ([4]; at 11.0 µM) was 99% (active). For the same compound, the growth inhibition ([4]; at 33.0 µM) was 99% (active), the growth inhibition ([4]; at 100.0 µM) was 99% (active) and the growth inhibition [5, 16] was 15%. For the same compound, the growth inhibition [5, 17] was 97% (active), the growth inhibition ([5]; at 50.0 µM) was 97.3% (active) and the growth inhibition ([6]; at 1.2 µM) was 10%. The growth inhibition ([6]; at 3.7 µM) was 60%, the growth inhibition [6, 16] was 3% and the growth inhibition ([6]; at 11.0 µM) was 99% (active). For the same compound, the growth inhibition ([6]; at 33.0 µM) was 99% (active), the growth inhibition [6, 17] was 97% (active) and the growth inhibition ([6]; at 50.0 µM) was 98.5% (active). The growth inhibition ([6]; at 100.0 µM) was 99% (active), the growth inhibition ([7]; at 1.2 µM) was 13% and the growth inhibition ([7]; at 3.7 µM) was 99% (active). The growth inhibition ([7]; at 11.0 µM) was 99% (active), the growth inhibition ([7]; at 33.0 µM) was 99% (active) and the growth inhibition ([7]; at 100.0 µM) was 99% (active). For the same compound, the growth inhibition ([8]; at 1.2 µM) was -2%, the growth inhibition ([8]; at 3.7 µM) was 77% (active) and the growth inhibition ([8]; at 11.0 µM) was 98% (active). For the same compound, the growth inhibition ([8]; at 33.0 µM) was 98% (active), the growth inhibition ([8]; at 100.0 µM) was 99% (active) and the growth inhibition ([9]; at 1.2 µM) was 4%. For the same compound, the growth inhibition ([9]; at 3.7 µM) was 66%, the growth inhibition ([9]; at 11.0 µM) was 99% (active) and the growth inhibition ([9]; at 33.0 µM) was 99% (active). For the same compound, the growth inhibition ([9]; at 100.0 µM) was 99% (active), the growth inhibition [10, 16] was 27% and the growth inhibition [10, 17] was 98% (active). For the same compound, the growth inhibition ([10]; at 50.0 µM) was 98.3% (active), the growth inhibition ([11]; at 1.2 µM) was -2% and the growth inhibition ([11]; at 3.7 µM) was 95% (active). For the same compound, the growth inhibition ([11]; at 11.0 µM) was 98% (active), the growth inhibition ([11]; at 33.0 µM) was 98% (active) and the growth inhibition ([11]; at 100.0 µM) was 98% (active).
